uPA generation – cell surface uPA generation inhibition; cell surface uPA generation assay, qHTS; Potency, µM (series often up to 38.3 µM), without a hit: top-dose activity change, negative = inhibition, usual class: inhibitors; 330,000 tested, 0.31% active; AID 540303; active means well fitted inhibition curve with a large enough effect; inconclusive means small, poorly fitted or top-dose-only effect; inactive means no such curve, though single readings can be large or run the other way; tested in mouse RAW 264.7 cells; further: potency means the concentration at half of the fitted maximal effect; nearly all actives have a fitted effect of over 55% in size
IL-1B inflam inh – inhibitors of inflammasome signaling (IL-1 beta secretion); THP-1 LPS/ATP IL-1B secretion, AlphaLISA, 16 h; stronger effect = lower value; activity change, % at 57.5 µM; 360,000 tested, 4.7% active; in the data active means activity change below about -50%; inconclusive means mostly about -30% to -49%
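Secreted IL-1B measured by AlphaLISA bead assay after 16 h compound exposure of THP-1 cells; compounds (final up to 57.5 uM) added 1 h before LPS (250 ng/mL) and ATP (1.25 mM) stimulation; lower signal means less secretion.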
HT1080 IDH1KD tx – HT-1080 IDH1 knockdown cell toxicity (counter line); HT-1080 IDH1 knockdown viability, ATP luminescence, 48 h; 360,000 tested, 2% active; Potency, µM (doses to about 46.1 µM), inactives show top-dose activity, negative = toxicity, usual class: cytotoxic;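 further: potency means the concentration at half of the fitted maximal effect; 0% = DMSO wells and -100% = cell-free medium wells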
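Knockdown cells (IDH1KD HT-1080) received compounds 2 h after plating at 750 cells/well and were kept 48 h at 37 °C in 5% FBS RPMI. A CellTiter-Glo luminescence read gave % activity for curve fitting.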
TDP1 cell CPT – DT40-hTDP1 cell growth loss with CPT; AID 686979; 420,000 tested, 12% active; chicken DT40 Tdp1-/-;hTDP1 cells + 20 nM CPT, ATP luminescence, 48 h; Potency, µM (top dose mostly 46.2 µM), without a hit: at the top dose activity change, negative = growth inhibition, usual class: inhibitors; further: potency means the concentration at half of the fitted maximal effect; nearly all actives have a fitted effect of over 55% in size
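Cell growth measured by CellTiter-Glo luminescence after a minimum 48 h, 37 C compound exposure with 20 nM CPT in Tdp1-knockout DT40 cells stably expressing hTDP1, seeded 400/well; qHTS titration format.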
HT1080-NT tox – kills 2HG-producing HT-1080-NT fibrosarcoma cells; HT-1080-NT fibrosarcoma viability, CellTiter-Glo ATP luminescence, 48 h; Potency, µM (highest dose often 46.1 µM), for the others: at the top dose activity, negative = less viability, actives largely listed as cytotoxic; 360,000 tested, 1.6% active; AID 686970;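 further: NT is the 2HG producing partner of a matched IDH1 knockdown line; potency means the concentration at half of the fitted maximal effect; 0% = DMSO-treated cells and -100% = media-only wells without cells; nearly all actives have a fitted effect of over 55% in size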
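Viability by CellTiter-Glo luminescence after 48 h compound exposure at 37C of HT-1080-NT cells (750/well, RPMI, 5% FBS). % activity scaled between DMSO wells and medium-only wells, then curve-fitted and categorized by curve class.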
DT40 TDP1 no CPT – qHTS for Inhibitors of human tyrosyl-DNA phosphodiesterase 1 (TDP1): qHTS in cells in absence of CPT; DT40 Tdp1-/- hTDP1 cells, no CPT, ATP luminescence, 48 h; Potency, µM (highest dose often 46.2 µM), without a hit: top-dose activity change, negative = growth inhibition, hits mostly inhibitors; 420,000 tested, 15% active; AID 686978, 2013; further: potency means the concentration at half of the fitted maximal effect; nearly all actives have a fitted effect of over 55% in size
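Luminescent ATP content (CellTiter-Glo) served as the growth readout. Knockout chicken DT40 cells expressing human TDP1 were exposed to compounds without camptothecin for a minimum 48 hr at 37 °C.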
Starred values were filed as active, the others as inactive; u = inconclusive; x = no result given. Most compounds without a hit are left out; they make up all but 19% or so of the library. Unless noted, the call rests on the fitted dose curve; in most records, active means well fitted curve in the direction sought with a large enough effect; inconclusive means small, poorly fitted or top-dose-only effect, or another doubt; inactive means no such curve, though single readings can be large; an effect the other way counts as inactive or inconclusive. Unless noted, on the % scale 0 is the no-effect control and ±100 the full control effect.

SMILES | uPA generation | IL-1B inflam inh | HT1080 IDH1KD tx | TDP1 cell CPT | HT1080-NT tox | DT40 TDP1 no CPT
CC1=NNC(=O)C1CC(=O)N/N=C/C(Br)=C/c1ccccc1 (configuration not stated) | -4.3% | -3.5 | -1.6% | 20.6µM* | 9.3% | 20.6µM*
O=C1N(C2CCCC2)C[C@@H]2C[C@@H](c3cccn3-c3nccs3)N3CCC[C@@]123 | -5.8% | -78.8* | -3.5% | -16.8% | 0.6% | -26.9%
O=c1c2cc(N3CCOCC3)ccc2[nH]c(=S)n1Cc1ccco1 | x | 9.7 | u | u | u | 20.6µM*
CC(C)(C)c1ccc(C(=O)Nc2cccc([N+](=O)[O-])c2)cc1 | -9.8% | -98.3* | -7.0% | 16.4µM* | -16.7% | 18.4µM*
COc1ccc(-c2cnc3c(NC=O)cc(-c4cccc(NS(C)(=O)=O)c4)cn23)cc1OC | x | -24.0 | 4.61µM* | 4.61µM* | 2.31µM* | 3.66µM*
Cc1ccc(S(=O)(=O)N(C)C)cc1NC(=S)NC(=O)C12CC3CC(CC(C3)C1)C2 | 0.7% | 41.9 | 0.6% | 9.2µM* | 3.0% | 8.2µM*
COc1cccc(NC(=O)COC(=O)/C=C/c2c(C)nn(-c3ccccc3)c2C)c1 | 19.4% | 3.7 | 3.7% | u | -16.6% | u
CCOC(=O)c1ccc(N2C(=O)C(CC(N)=O)N(CCc3ccc(OC)c(OC)c3)C2=S)cc1 (configuration not stated) | 9.4% | 33.5 | -2.2% | 17.3% | 9.1% | 9.6%
Cc1ccc(CCNC(=O)c2cn(C)c3ccc(S(=O)(=O)N4CCC(C)CC4)cc3c2=O)cc1 | x | x | x | -1.1% | x | u
COCCn1nnnc1C(c1cc2ccc(C)cc2[nH]c1=O)N(Cc1ccco1)Cc1cccs1 (configuration not stated) | -15.3% | -29.6 | u | -7.2% | u | -11.1%
COc1ccc(C(=O)N2CCc3cc4c(cc3C2C)OCCCO4)cc1 (configuration not stated) | -16.1% | -1.7 | -5.8% | 20.6µM* | -1.2% | 20.6µM*
Cc1cc(/C=C2\SC(=Nc3ccccc3)NC2=O)c(C)n1-c1ccc(S(N)(=O)=O)cc1 | -13.8% | -12.9 | 5.17µM* | 5.17µM* | 7.31µM* | 2.59µM*
O=C(NCc1ccncc1)C1CCCN(S(=O)(=O)c2cc(Cl)ccc2Cl)C1 (configuration not stated) | 1.7% | 0.0 | -2.1% | u | -20.3% | 16.4µM*
Cc1ccc(CCNC(=O)CCSCc2ccccc2Cl)cc1 | x | x | x | -20.0% | x | -21.1%
Cc1onc(NC(=O)NC(=O)c2ccccc2F)c1Br | -5.6% | -19.1 | 20.3% | -16.6% | 28.7% | 3.8%
COc1ccc(S(=O)(=O)NNC(=O)Cc2csc(C)n2)cc1[N+](=O)[O-] | 3.3% | 19.3 | 6.2% | u | 15.8% | -23.4%
Cc1cc(C)cc(-n2c(SCC(=O)NC3CCCCC3)nc3c([nH]c4ccccc43)c2=O)c1 | x | x | x | 16.4µM* | x | u
COc1ccc(NC(=O)CC2C(=O)N(c3cccc(OC)c3)C(=O)N2Cc2ccco2)cc1 (configuration not stated) | -11.4% | 7.1 | 12.1% | -8.0% | 0.5% | -17.7%
CCCOc1ccc(NC(=O)CC2C(=O)N(c3ccccc3)C(=O)N2Cc2ccc(F)cc2)cc1 (configuration not stated) | x | x | x | 16.4µM* | x | 20.6µM*
CCS(=O)(=O)Nc1cccc(C2=NN(S(=O)(=O)c3ccccc3)C(c3cccs3)C2)c1 (configuration not stated) | x | -2.7 | u | -7.2% | -7.5% | 2.9%
CC(C)(C)c1ccc(C(=O)N2CCC(C(=O)NC3CCCCCC3)CC2)cc1 | -2.9% | u | -12.0% | u | -25.7% | 20.6µM*
O=C(c1ccc2c(c1)OCO2)[C@@H]1[C@@H]2C(=O)N(C3CCCCC3)C(=O)[C@@H]2C2c3ccccc3C=CN21 (some centres not stated) | 2.7% | -16.5 | -0.3% | u | -10.8% | 16.4µM*
Nn1c(SCc2ccc([N+](=O)[O-])cc2)nc2ccccc2c1=O | 12.8% | 4.2 | -0.3% | -12.3% | -1.3% | u
O=C(CSC1=Nc2ccccc2N=C(c2ccc(F)cc2)C1)NCc1ccccc1 | x | x | x | u | x | 18.4µM*
Cc1cn2c(=O)cc(COC(=O)c3cccc(NC(=O)COc4ccc(Cl)cc4)c3)nc2s1 | x | x | x | -2.0% | x | -11.9%
SMILES | uPA generation | IL-1B inflam inh | HT1080 IDH1KD tx | TDP1 cell CPT | HT1080-NT tox | DT40 TDP1 no CPT
O=C(CSc1nnc(CNC(=O)c2ccco2)o1)Nc1ccc(Br)cc1 | -14.2% | 4.1 | -14.7% | -0.2% | -21.7% | -14.2%
Cc1ccc(S(=O)(=O)N2CCN(C(=O)COC(=O)/C=C/c3ccccc3)CC2)c(C)c1 | -9.8% | -12.3 | -1.4% | 16.4µM* | -0.2% | -27.9%
O=C(Nc1ccc(Br)cc1)c1cc(-c2ccncc2)nc2ccccc12 | -11.3% | 12.6 | 8.2µM* | u | 6.51µM* | 16.4µM*
O=S(=O)(O)c1ccc(O)cc1 | x | x | x | 8.7% | x | 3.4%
c1ccc(C(c2nnnn2Cc2ccco2)N2CCN(c3nc4ccccc4s3)CC2)cc1 (configuration not stated) | 4.2% | -13.0 | -15.5% | u | -8.6% | 14.6µM*
CCOc1cc(C)ccc1OCc1nnc(SCC(=O)c2cccc([N+](=O)[O-])c2)n1C | -12.9% | -51.2* | u | -30.0% | u | -15.5%
O=C(COC(=O)c1ccccc1O)NC12CC3CC(CC(C3)C1)C2 | 1.1% | 1.1 | -3.1% | 11.6µM* | 1.0% | 18.4µM*
O=[N+]([O-])c1ccccc1C(O)Cc1ccccn1 (configuration not stated) | -3.9% | -5.8 | u | 16.6% | 26.0% | -3.7%
CC(C)(C)c1ccc(C(=O)N2CCC(C(=O)c3ccccc3)CC2)cc1 | 0.0% | -75.3* | -18.1% | 18.4µM* | -13.0% | 20.6µM*
CCN(c1ncnc2c1cnn2-c1cccc(Cl)c1)C1CCCCC1 | x | x | x | -29.9% | x | -21.9%
Cc1cc(=O)n2nc(N3CCC(C(=O)Nc4ccc(Br)c(C)c4)CC3)sc2n1 | x | x | x | 14.6µM* | x | -28.7%
CCN1C(=O)[C@H]2[C@H]3CN=C(SCc4ccc(C)cc4)N3[C@@](C)(C(=O)OC)[C@H]2C1=O | 20.7% | 2.4 | 13.7% | -14.1% | 11.9% | u
O=C(NCCc1ccc(Cl)cc1)c1nnc(Cc2ccc(Cl)cc2Cl)o1 | x | x | x | 1.9% | x | -18.4%
CCOc1ccccc1Nc1nc(-c2cccnc2)cs1 | 3.3% | -59.3* | -15.4% | u | -16.1% | u

High-throughput results: PubChem, National Center for Advancing Translational Sciences (NCATS)
